Our source for the AC50 and outcome values is PubChem BioAssay (EPA / NIEHS).

Inconclusive results are not listed. Active and inactive are the calls of the source. How the source made its calls: active means hit-call score of the fitted dose curve at least 0.9, where 1 is the maximum; inconclusive means response in the unintended direction; inactive means score below 0.9.

Experiment [1] deals with Cellular tumor antigen p53 (Homo sapiens) (UniProt P04637). Put plainly: TOX21_p53_BLA_p5_ratio: Tox21 HCT-116 p53 Agonism Beta-lactamase Assay, Ratio, Phase 5 (AID 2283599). The method in brief: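 HCT-116 p53-bla cells (4000/well) plated 5 h, dosed with compound (217-fold DMSO dilution) for 16 h at 37 C; CCF4-AM substrate 2 h at room temperature. Activity is the 460/530 nm emission ratio (405 nm excitation), fitted in gain-of-signal direction versus DMSO.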

A short description of experiment [2]: TOX21_p53_BLA_p5_viability: Viability Assessment in the Tox21 HCT-116 p53 Agonism Beta-lactamase Assay, Phase 5 (AID 2283600). Summed up: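 After the 460/530 nm beta-lactamase measurement, the wells received an ATP-detection luciferase reagent; signal was read 30 min later at RT. Compound treatment lasted 16 h on cells pre-incubated 5 h post-seeding.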
The target in experiment [3] is Cellular tumor antigen p53 (Homo sapiens) (UniProt P04637). Briefly: TOX21_p53_BLA_p4_ratio: Tox21 HCT-116 p53 Agonism Beta-lactamase Assay, Ratio, Phase 4 (AID 2283601). Summed up:
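HCT-116 p53 beta-lactamase reporter cells (4000/well) preincubated 5 h, then compound (217-fold dilution of DMSO stock) for 16 h at 37C. CCF4-AM substrate added 2 h at room temperature; 460/530 nm emission ratio fitted upward versus DMSO.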

Cellular tumor antigen p53 (Homo sapiens), sequence (P04637 whole entry, looked up): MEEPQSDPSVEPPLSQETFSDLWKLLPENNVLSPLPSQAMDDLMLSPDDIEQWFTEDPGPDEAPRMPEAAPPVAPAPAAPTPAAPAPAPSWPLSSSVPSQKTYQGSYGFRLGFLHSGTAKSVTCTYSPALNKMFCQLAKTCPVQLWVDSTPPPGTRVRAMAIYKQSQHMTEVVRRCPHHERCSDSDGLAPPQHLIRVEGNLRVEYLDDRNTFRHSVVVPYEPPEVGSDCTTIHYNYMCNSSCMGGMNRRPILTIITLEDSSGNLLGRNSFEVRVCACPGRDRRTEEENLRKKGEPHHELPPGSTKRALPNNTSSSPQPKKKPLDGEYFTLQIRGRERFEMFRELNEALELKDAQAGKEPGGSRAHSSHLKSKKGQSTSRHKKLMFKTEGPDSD

For the molecule `C=CC(=O)[O][Sn]([CH2]CCC)([CH2]CCC)[CH2]CCC`, the figures for the concentration at half-maximal activity (AC50) in experiment [1], in experiment [2] and in experiment [3] were 13.4 µM (active), 1.82 µM (active) and 13.4 µM (active), respectively.

`CCOP(=S)(OCC)Oc1ccc(Cl)cc1Cl`: the result in experiment [1], in experiment [2] and in experiment [3] was inactive.

With `O=[N+]([O-])c1cc([As](=O)(O)O)ccc1O`, the outcome in experiment [1], in experiment [2] and in experiment [3] was inactive.

For the molecule `CC(=Cc1ccccc1)[N+](=O)[O-]`, the outcome in experiment [1], in experiment [2] and in experiment [3] was inactive.

For the molecule `[F][Sn]([c]1ccccc1)([c]1ccccc1)[c]1ccccc1`, the AC50 (as a rule, the concentration giving half of the maximal activity seen) in experiment [1] is 18.3 µM (active); in experiment [2] it was 13.2 µM (active); in experiment [3], 12 µM (active).

As to `O=C(NC(=O)c1c(F)cccc1F)Nc1cc(Cl)c(Oc2ncc(C(F)(F)F)cc2Cl)c(Cl)c1`, the half-maximal activity concentration (AC50) was 13.7 µM (active) in experiment [1] and 15.6 µM (active) in experiment [3]. In addition, in experiment [2], the molecule was classed as inactive.

Take `C[C@H]1C(=O)O[C@@H]2CCN3CC=C(COC(=O)[C@](C)(O)[C@]1(C)O)[C@H]23`: the result in experiment [1], in experiment [2] and in experiment [3] was inactive.

Take `CCOc1cc(C=O)ccc1O`: the outcome in experiment [1], in experiment [2] and in experiment [3] was inactive.

`CCN(CC)C(=O)C(Cl)=C(C)OP(=O)(OC)OC`: the result in experiment [1], in experiment [2] and in experiment [3] was inactive.

Turning to `Cc1cc(C(F)(C(F)(F)F)C(F)(F)F)ccc1NC(=O)c1cccc(I)c1C(=O)NC(C)(C)CS(C)(=O)=O`, the result in experiment [1] and in experiment [2] was inactive. In experiment [3], the AC50 is 56.9 µM (active).

As to `Cc1cccc(C)c1NC(=O)CN1CCCC1=O`, the outcome in experiment [1], in experiment [2] and in experiment [3] was inactive.

`CS(=O)(=O)c1ccc(C(=O)C2C(=O)CCCC2=O)c(Cl)c1COCC(F)(F)F`: the outcome in experiment [1], in experiment [2] and in experiment [3] was inactive.

Regarding `CCOc1ccc(N)cc1`, the result in experiment [1], in experiment [2] and in experiment [3] was inactive.
